Test results published in PubChem BioAssay.
Activity calls are given as the source filed them. Unless noted, how the calls were made is not given here.

Assays:
[1] = HepG2 liver cancer cell viability effects, profiling panel, resazurin fluorescence, 24 h, PK04 Diversity Set (AID 1172); conditions: higher = more signal
[2] = basal S. cerevisiae growth modulation, no modifier, primary screen, OD600, strain BY4716, 24 h, basal condition (AID 1173); conditions: OD600, 24 h, higher = more signal, called active from +8 up or from −8 down
[3] = MM1S myeloma cell viability, profiling panel, resazurin fluorescence, basal, 24 h, PK04 Diversity Set (AID 1174); conditions: higher = more signal, called active from +8 up or from −8 down;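 further: MM1S multiple myeloma cell line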
[4] = biological target: Dihydroorotate dehydrogenase (quinone), mitochondrial (Plasmodium falciparum (isolate 3D7)) (UniProt Q08210); test: PfDHODH enzyme inhibitors, primary screen, biochemical, C-terminal His tag, absorbance 600 nm (AID 1175); conditions: DCIP absorbance 600 nm, higher = more signal, called active from +8 up or from −8 down;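 further: recombinant parasite enzyme with a five histidine tag at its C terminus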
[5] = P. aeruginosa biofilm formation inhibitors, primary screen, strain PAO1, LB-PBS medium, absorbance 600 nm (AID 1176); conditions: P. aeruginosa PAO1 growth/biofilm, A600, 12 h; higher = more signal
[6] = S. cerevisiae RM11-1a growth modifiers, primary screen, strain RM11-1a, OD600, basal, 24 h (AID 1177); conditions: OD600, 24 h, higher = more signal, called active from +8 up or from −8 down;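 further: cultures grown under basal conditions with no added stressor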
[7] = E. coli acrAB mutant growth effects, primary screen, E. coli filamentation inducers, strain DRC39, OD650, 24 h (AID 1178); conditions: higher = more signal, called active from +8 up or from −8 down;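 further: growth measured as culture turbidity by optical density at 650 nm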
[8] = E. coli acrAB mutant growth effects, primary screen, E. coli filamentation inducers, strain DRC39, OD650, 48 h (AID 1179);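 further: screen aims at cell division blockers that make cells filament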; conditions: E. coli DRC39 delta-acrAB growth, higher = more signal, called active from +8 up or from −8 down
[9] = RPMI8226 myeloma cell viability, profiling panel, resazurin fluorescence, basal, 24 h, PK04 Diversity Set (AID 1180); conditions: higher = more signal;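 further: RPMI8826 multiple myeloma cell line at 5000 cells per well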
[10] = biological target: E3 ubiquitin-protein ligase XIAP (Homo sapiens) (UniProt P98170); test: XIAP binders, primary screen, biophysical, small-molecule microarray, fluorescence 635 nm (AID 1181); conditions: small-molecule microarray binding, higher = more signal;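 further: score merges 667 nm emission and signal to noise over triplicate slides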
[11] = system: XIP peptide (Xip251-270) binding; test: small-molecule binders of XIP peptide, primary screen, biochemical, small-molecule microarray, fluorescence 635/667 nm, 0.1 µg/mL protein (AID 1182); conditions: fluorescent protein binding, 635 nm, higher = more signal, called active from +8 up or from −8 down
XIP peptide (Xip251-270) = test: small-molecule binders of XIP peptide, primary screen, biochemical, small-molecule microarray, fluorescence 635/667 nm, 0.5 µg/mL protein (AID 1183); conditions: small-molecule microarray binding, fluorescence 635 nm; higher = more signal
[12] = Plasmodium falciparum growth inhibition, primary screen, strain 3D7, DAPI fluorescence, 100 nL (AID 1184);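 further: parasites grown inside human red blood cells in medium with human serum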; conditions: P. falciparum 3D7 growth, 3 d, higher = more signal
[13] = biological target: Homeobox protein Hox-A13 (Mus musculus) (UniProt Q62424); test: inhibitors of HoxA13-DNA binding, primary screen, biochemical, fluorescence polarization, labeled oligonucleotide (AID 1185); conditions: 15 min, higher = more signal, called active from +8 up or from −8 down
[14] = inhibitors of hydroxyurea-induced Chk1 phosphorylation, primary screen, imaging, HeLa, phospho-Chk1 antibody, percent positive cells (AID 1186); conditions: hydroxyurea-induced phospho-Chk1 immunofluorescence imaging, higher = more signal
[15] = inhibitors of hydroxyurea-induced Chk1 phosphorylation, primary screen, imaging, HeLa, phospho-Chk1 nuclear intensity (AID 1187); conditions: hydroxyurea-induced phospho-Chk1 immunofluorescence imaging, higher = more signal

Chain of Dihydroorotate dehydrogenase (quinone), mitochondrial (Plasmodium falciparum (isolate 3D7)) (Q08210 whole entry, looked up): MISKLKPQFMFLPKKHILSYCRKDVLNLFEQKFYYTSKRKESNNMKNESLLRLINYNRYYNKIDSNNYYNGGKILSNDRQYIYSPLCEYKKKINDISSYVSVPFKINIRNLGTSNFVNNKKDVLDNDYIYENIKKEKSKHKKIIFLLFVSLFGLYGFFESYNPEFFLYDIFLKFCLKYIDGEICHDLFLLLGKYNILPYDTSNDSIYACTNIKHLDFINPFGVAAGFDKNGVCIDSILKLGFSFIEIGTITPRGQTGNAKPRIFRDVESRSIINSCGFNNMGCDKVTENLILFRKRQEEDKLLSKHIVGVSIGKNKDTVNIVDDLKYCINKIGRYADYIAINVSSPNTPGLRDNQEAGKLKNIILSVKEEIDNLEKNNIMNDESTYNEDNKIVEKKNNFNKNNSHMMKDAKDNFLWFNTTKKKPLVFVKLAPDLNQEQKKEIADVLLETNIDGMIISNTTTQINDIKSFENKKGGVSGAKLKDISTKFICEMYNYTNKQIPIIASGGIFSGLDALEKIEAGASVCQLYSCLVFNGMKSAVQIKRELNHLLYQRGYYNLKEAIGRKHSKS
Chain of E3 ubiquitin-protein ligase XIAP (Homo sapiens) (P98170 whole entry, looked up): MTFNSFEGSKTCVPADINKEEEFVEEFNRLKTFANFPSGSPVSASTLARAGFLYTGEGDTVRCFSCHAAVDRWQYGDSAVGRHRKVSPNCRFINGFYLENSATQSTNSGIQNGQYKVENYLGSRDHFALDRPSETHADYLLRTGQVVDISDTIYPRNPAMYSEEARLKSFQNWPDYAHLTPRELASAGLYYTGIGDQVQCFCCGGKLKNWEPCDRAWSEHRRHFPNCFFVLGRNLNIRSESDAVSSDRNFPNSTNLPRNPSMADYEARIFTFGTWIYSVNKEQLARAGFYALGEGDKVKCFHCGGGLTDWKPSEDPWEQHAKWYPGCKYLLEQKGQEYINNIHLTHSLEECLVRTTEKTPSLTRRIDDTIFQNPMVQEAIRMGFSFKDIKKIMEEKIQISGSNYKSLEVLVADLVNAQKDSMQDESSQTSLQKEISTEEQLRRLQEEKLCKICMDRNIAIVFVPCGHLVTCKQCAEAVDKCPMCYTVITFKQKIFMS
Chain of Homeobox protein Hox-A13 (Mus musculus) (Q62424 whole entry, looked up): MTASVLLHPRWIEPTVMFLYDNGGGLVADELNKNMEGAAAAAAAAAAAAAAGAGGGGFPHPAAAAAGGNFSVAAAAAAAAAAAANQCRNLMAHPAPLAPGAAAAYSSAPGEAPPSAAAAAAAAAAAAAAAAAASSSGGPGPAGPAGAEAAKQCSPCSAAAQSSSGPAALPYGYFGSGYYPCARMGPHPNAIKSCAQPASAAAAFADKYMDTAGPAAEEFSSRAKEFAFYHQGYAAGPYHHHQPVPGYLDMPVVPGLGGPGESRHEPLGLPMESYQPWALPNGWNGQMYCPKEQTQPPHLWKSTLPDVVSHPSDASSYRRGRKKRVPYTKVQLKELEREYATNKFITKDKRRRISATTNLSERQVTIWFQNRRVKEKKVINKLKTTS

Compound	z-score [1]	z-score [2]	z-score [3]	composite z-score [4]	z-score [5]	z-score [6]	z-score [7]	z-score [8]	z-score [9]	composite z-score [10]	composite z-score [11]	composite z-score (XIP peptide (Xip251-270))	z-score [12]	z-score [13]	z-score [14]	z-score [15]
COc1ccc([Si](C)(C)[C@@H]2[C@@H](CC(=O)N3CCC[C@H]3CO)O[C@]3(C(=O)N(Cc4cccc(N5CCCCC5=O)c4)c4ccccc43)[C@H]2C)cc1	-1.26	-0.51 (inactive)	-2 (inactive)	-0.877 (inactive)	0.319 (inactive)	0.625 (inactive)	0.894 (inactive)	0.6 (inactive)	-2.68	0.0167	2.84 (inactive)	0.799	-1.26	-2.93 (inactive)	-0.515 (inactive)	0.336 (inactive)
COCCOC(=O)N1C(=O)[C@@]2(c3cc(C#CCC(C(=O)OC)C(=O)OC)ccc31)[C@H](C(N)=O)[C@H]1C(=O)O[C@H](c3ccccc3)[C@H](c3ccccc3)N1[C@@H]2c1ccc(O)cc1	-0.0776	2.28 (inactive)	-2.92 (inactive)	-0.667 (inactive)	6.87 (inactive)	3.96 (inactive)	0.714 (inactive)	0.537 (inactive)	-4.48	0.0727	0.896 (inactive)	0.77	-2.1	0.218 (inactive)	-0.0553 (inactive)	0.0543 (inactive)
CCOC(=O)C[C@H]1[C@H](OC(=O)c2ccccc2-c2ccccc2)[C@@H](NC(=O)c2ccc3ccccc3c2)c2cc(OCCCO)ccc2N1C(=O)Cc1ccc(OC)cc1	-0.397	0.118 (inactive)	-0.142 (inactive)	-0.0597 (inactive)	-0.283 (inactive)	-0.899 (inactive)	-0.516 (inactive)	-0.404 (inactive)	-0.0439	0.0711	0.882 (inactive)	-0.47	0.0063	-2.79 (inactive)	-0.242 (inactive)	-0.189 (inactive)
C[C@@H]1ON(c2ccc(I)cc2)[C@H](c2cccc(NC(=O)OCC3c4ccccc4-c4ccccc43)c2)[C@H]1C(=O)N1C(=O)OC[C@H]1Cc1ccccc1	0.742	-1.04 (inactive)	0.965 (inactive)	0.14 (inactive)	0.13 (inactive)	0.774 (inactive)	1.32 (inactive)	0.818 (inactive)	1.06	-0.412	-0.283 (inactive)	0.771	-1.27	2.16 (inactive)	0.095 (inactive)	0.0287 (inactive)
O=C1C[C@]2(c3ccc([N+](=O)[O-])cc3)C(=O)N(C3CC3)c3cc(CO)ccc3[C@H]2N1C1CCCCC1	0.277	0.462 (inactive)	-0.0174 (inactive)	-3.75 (inactive)	0.475 (inactive)	0.3 (inactive)	0.0977 (inactive)	0.284 (inactive)	-0.34	-0.0286	-0.217 (inactive)	0.205	1.47	-1.16 (inactive)	-0.214 (inactive)	-0.771 (inactive)
C=CCNC(=O)[C@H]1[C@@H]2C(=O)O[C@@H](c3ccccc3)[C@@H](c3ccccc3)N2[C@@H](c2ccccc2OCCO)[C@]12C(=O)N(C(=O)OCCOC)c1ccc(C#Cc3ccc(OC)cc3)cc12	-0.345	1.19 (inactive)	-0.637 (inactive)	-0.306 (inactive)	2.23 (inactive)	3.16 (inactive)	-0.604 (inactive)	0.582 (inactive)	-1.17	-0.113	0.559 (inactive)	0.807	-2.16	-0.0717 (inactive)	0.0629 (inactive)	0.539 (inactive)
CC(C)(C)N1CC=CC23O[C@@H]4/C=C\CCCOC(=O)C4[C@H]2C(=O)N(CCCCCO)[C@@H]3C1=O (stereo not given in full)	-0.144	0.309 (inactive)	0.0676 (inactive)	-0.22 (inactive)	0.481 (inactive)	-0.746 (inactive)	0.0531 (inactive)	-0.0503 (inactive)	-0.119	-0.11	0.176 (inactive)	-1.03	1.91	-4.34 (inactive)	0.395 (inactive)	0.144 (inactive)
COCCOC(=O)N1C(=O)[C@@]2(c3cc(C#CCCO)ccc31)[C@H](c1ccc(OCCO)cc1)N1[C@H](c3ccccc3)[C@H](c3ccccc3)OC(=O)[C@H]1[C@@H]2C(=O)N1CCCCCCC1	-0.21	0.532 (inactive)	-0.292 (inactive)	-0.0613 (inactive)	1.68 (inactive)	1.13 (inactive)	-0.442 (inactive)	-0.457 (inactive)	-0.621	0.152	0.788 (inactive)	0.614	-2.1	-4.34 (inactive)	0.197 (inactive)	0.476 (inactive)
COC(=O)[C@H](Cc1ccccc1)N1CC2=CCCC=C[C@@H]2[C@H]1[C@H](O)Cc1ccccc1	0.272	-1.7 (inactive)	0.612 (inactive)	-0.313 (inactive)	-0.565 (inactive)	-0.77 (inactive)	-0.337 (inactive)	-0.27 (inactive)	0.0722	0.104	0.444 (inactive)	-0.221	-0.926	-6.25 (inactive)	-0.359 (inactive)	-0.685 (inactive)
C[C@@H]1ON(c2ccccc2)[C@H](c2ccccc2)[C@H]1C(=O)O	0.0656	0.0157 (inactive)	-0.0211 (inactive)	0.341 (inactive)	0.188 (inactive)	0.058 (inactive)	-0.636 (inactive)	-1.02 (inactive)	0.481	-0.0343	-0.117 (inactive)	0.0627	-0.413	-0.711 (inactive)	0.0099 (inactive)	0.203 (inactive)
